Measured values as given in PubChem BioAssay AID938 (National Center for Advancing Translational Sciences (NCATS), 2007).
Several values for one entry are separate records, joined by “and”; a condition that tells them apart may be missing. Equal entries are not always repeated. Screen size: about 73,000 compounds; about 1,800 (2.5%) were called active. Roughly 13% stayed inconclusive and do not appear here. Calls come from the whole dose curve; as a rule, active = well fitted activation curve with a large enough effect; inconclusive = small, poorly fitted or top-dose-only effect; inactive = no such curve, though single readings can be large or run the other way. Shown is part of a subset that was picked to be rich in actives. Where a structure was tested more than once in an assay, its records may differ in their call.

Assay: qHTS Assay for Agonists of the Thyroid Stimulating Hormone Receptor: Activators of Intracellular cAMP Concentrations in Parental HEK 293; note: nearly all actives have a fitted effect of over 55% in size; for activation: % of control where 0% means no effect
Conditions: parental HEK293 CNG cAMP sensor, membrane potential fluorescence; series mostly up to 57.1 µM; activation: at the top concentration
Text: NIH Chemical Genomics Center [NCGC]
NIH Molecular Libraries Screening Centers Network [MLSCN]
PI Name: Dr. Marvin Gershengorn
This cell based assay utilized a cyclic nucleotide gated ion channel (CNG) as a biosensor for cAMP induction. HEK 293 cells stably expressing the modified CNG were purchased from BD biosciences (http://www.atto.com/products/actone/features_benefits.shtml) . Stimulation of cAMP production causes the CNG to open and subsequent membrane depolarization to occur. A fluorescent membrane potential dye (BD biosciences) was utilized to detect cAMP stimulation in cells.
The cells were maintained in DMEM medium (Invitrogen) containing 10 % FBS (Hyclone), 100 units/ml Penicillin, 100 ug/ml Streptomycin (Invitrogen), and 250 ug/ml Geneticin (Invitrogen) and 1 ug/ml Puromycin (Invitrogen) at 37C in 5% CO2. This assay was used as a counterscreen to "qHTS Assay for Agonists of the Thyroid Stimulating Hormone Receptor", to control for compounds signaling through endogenous receptors and other targets of HEK 293 cells.
NCGC Assay Protocol Summary:
High Throughput Screening. Freshly passaged cells were dispensed into 1536-well assay plates at 4 ul/well in DMEM containing phenol red (Invitrogen), 10% FCS (Hyclone), and 100 units/ml Penicillin, 100 ug/ml Streptomycin (Invitrogen) and incubated at 37 C with 5% CO2 for 20 to 36 hrs before the robotic screening. The screen was initiated by addition of 4 ul/well membrane potential dye containing 100 uM RO 20-1724 (Sigma Aldrich), followed by 60 min incubation at room temperature to allow for dye equilibration across the cell membrane. 23 nl/well compound or control was then added to the assay plates, which were incubated for additional 30 min before reading a Envision fluorescence plate reader (Perkin Elmer) in bottom-read mode for fluorescence intensity (emission at 590 nm).
Keywords: cAMP, CNG Ion Channel, quantitative high throughput screening, qHTS, HTS, probe identification, CNG, cAMP, cyclic nucleotide gated ion channel PubChem
Potency is the fitted concentration of half-maximal effect.

| Compound | activation | Potency |
| --- | --- | --- |
| CC(C)(c1ccc(OC[C@@H]2CO2)cc1)c1ccc(OC[C@H]2CO2)cc1 | 23.3% (inactive) |  |
| CC(C)(c1ccccc1)c1ccc(O)cc1 | 14.7% (inactive) |  |
| N#CCCCl |  | inactive |
| O=C1C2(Cl)C3(Cl)C4(Cl)C(Cl)(Cl)C5(Cl)C3(Cl)C1(Cl)C5(Cl)C24Cl (stereo not given) |  | inactive |
| CC(C)(C)C(O)(CCc1ccc(Cl)cc1)Cn1cncn1 (stereo not given) | 1.41% (inactive) |  |
| O=[N+]([O-])c1ccc(Cl)c(Cl)c1 | 11.3% (inactive) |  |
| CC(C)CC(C)Nc1ccc(Nc2ccccc2)cc1 (stereo not given) | -10.5% (inactive) |  |
| C[C@@]1([C@@H](NP(=O)(c2ccccc2)c2ccccc2)c2ccccc2)C[C@H]1CCO |  | 15.8 µM (active) |
| Fc1ccc(C(OCCN2CCN(C/C=C\c3ccccc3)CC2)c2ccc(F)cc2)cc1 | -30.9% (inactive) |  |
| ClC(Cl)(Cl)c1ccccc1 |  | inactive |
| C/C(CCc1c[nH]c2ccccc12)=N\O | 2.11% (inactive) |  |
| CCCCC#N | 8.65% (inactive) |  |
| c1ccc(C2NCc3ccccc3-n3cccc32)cc1 (stereo not given) |  | 25.1 µM (active) |
| NCCc1c[nH]c2ccc(O)cc12 |  | inactive and 31.6 µM (active) |
| COc1ccc(C2NCc3ccc4c(c3-n3cccc32)OCO4)cc1OC (stereo not given) | 19.3% (inactive) |  |
